Activity calls are given as the source filed them.
Tests used:
[1] = system: Plasmodium falciparum Sir2 (PF13_0152, Sir2A); test: Plasmodium falciparum Sir2A binding compounds – biochemical, small-molecule microarray, 635 nm fluorescence, primary screen (AID 1098); conditions: fluorescence 635 nm, higher = more signal;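 note: score merges spot fluorescence intensity with its signal-to-noise ratio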
[2] = probe aDKK1 binding to arrayed compounds – biochemical, biotinylated probe, 635/667 nm fluorescence, primary screen (AID 1099); conditions: small-molecule microarray, higher = more signal;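 note: score merges 667nm spot fluorescence with signal to noise across triplicate slides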
[3] = probe aCHRDL2 binding to arrayed compounds – biochemical, biotinylated probe, 635/667 nm fluorescence, primary screen (AID 1100); conditions: small-molecule microarray, higher = more signal
[4] = change in splice reporter luminescence, either direction, cell-based, HEK293, spliceosome inhibition project, primary screen (AID 1101); conditions: HEK293 splicing luciferase reporter, 24 h, higher = more signal, called active from +8 up or from −8 down;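 note: HEK293 cells carrying a splicing-competent luciferase reporter gene; test concentration not given here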
[5] = target: Fibroblast growth factor 10 (Homo sapiens) (UniProt O15520); test: compounds binding fibroblast growth factor 10 – biochemical, small-molecule microarray, 635 nm fluorescence, primary screen (AID 1102); conditions: FGF10 binding, fluorescence 635 nm, higher = more signal
Chain of Fibroblast growth factor 10 (Homo sapiens) (O15520 whole entry, looked up): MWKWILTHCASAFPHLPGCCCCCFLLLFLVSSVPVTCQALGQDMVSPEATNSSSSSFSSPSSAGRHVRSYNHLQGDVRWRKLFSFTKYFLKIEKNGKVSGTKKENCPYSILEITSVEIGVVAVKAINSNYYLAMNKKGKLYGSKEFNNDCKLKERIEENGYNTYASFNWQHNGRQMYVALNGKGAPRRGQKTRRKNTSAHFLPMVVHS

[6] = system: glycogen synthase kinase-3 (GSK3A per assay name; protocol says GSK3B); test: compounds binding glycogen synthase kinase-3 – biochemical, small-molecule microarray, 635 nm fluorescence, GSK3A, primary screen (AID 1103); conditions: fluorescence 635 nm, higher = more signal; note: the record names both GSK3A and GSK3B
[7] = target: Epidermal growth factor receptor (Homo sapiens) (UniProt P00533); test: compounds binding epidermal growth factor receptor – biochemical, small-molecule microarray, 635 nm fluorescence, primary screen (AID 1104); conditions: EGFR binding, higher = more signal;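 note: score merges 667 nm emission intensity with spot signal to noise over triplicate slides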
Chain of Epidermal growth factor receptor (Homo sapiens) (P00533 whole entry, looked up): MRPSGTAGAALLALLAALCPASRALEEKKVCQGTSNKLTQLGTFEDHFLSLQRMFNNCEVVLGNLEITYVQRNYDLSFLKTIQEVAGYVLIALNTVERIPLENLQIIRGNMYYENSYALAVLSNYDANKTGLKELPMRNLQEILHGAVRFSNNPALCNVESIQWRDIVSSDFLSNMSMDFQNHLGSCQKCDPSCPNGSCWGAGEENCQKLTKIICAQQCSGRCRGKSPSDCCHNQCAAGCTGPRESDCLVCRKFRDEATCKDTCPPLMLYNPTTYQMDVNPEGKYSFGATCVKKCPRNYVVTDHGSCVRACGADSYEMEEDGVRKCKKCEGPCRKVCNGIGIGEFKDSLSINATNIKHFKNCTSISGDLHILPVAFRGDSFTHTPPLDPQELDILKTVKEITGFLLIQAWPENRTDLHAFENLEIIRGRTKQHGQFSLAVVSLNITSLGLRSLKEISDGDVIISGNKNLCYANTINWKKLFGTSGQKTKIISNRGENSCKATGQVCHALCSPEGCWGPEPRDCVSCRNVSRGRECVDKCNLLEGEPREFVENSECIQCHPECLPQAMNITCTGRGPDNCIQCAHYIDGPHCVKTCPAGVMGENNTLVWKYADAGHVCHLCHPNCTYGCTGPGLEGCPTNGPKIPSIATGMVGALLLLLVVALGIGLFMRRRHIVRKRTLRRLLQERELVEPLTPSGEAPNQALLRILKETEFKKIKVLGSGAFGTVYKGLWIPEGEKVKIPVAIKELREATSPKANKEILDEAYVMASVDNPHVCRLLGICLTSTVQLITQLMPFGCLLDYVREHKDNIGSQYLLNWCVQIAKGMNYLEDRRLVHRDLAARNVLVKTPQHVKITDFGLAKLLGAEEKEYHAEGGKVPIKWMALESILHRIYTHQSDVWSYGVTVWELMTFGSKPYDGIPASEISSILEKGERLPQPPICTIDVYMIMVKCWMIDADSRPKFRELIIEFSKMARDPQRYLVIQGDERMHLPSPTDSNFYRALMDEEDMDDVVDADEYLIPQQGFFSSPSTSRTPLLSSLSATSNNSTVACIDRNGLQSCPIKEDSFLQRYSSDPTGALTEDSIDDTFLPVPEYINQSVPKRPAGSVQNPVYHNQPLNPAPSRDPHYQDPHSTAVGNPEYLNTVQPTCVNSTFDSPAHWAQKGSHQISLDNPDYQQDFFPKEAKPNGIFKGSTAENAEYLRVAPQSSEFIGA

[8] = target: Follistatin-related protein 3 (Homo sapiens) (UniProt O95633); test: compounds binding follistatin-related protein 3 – biochemical, small-molecule microarray, 635 nm fluorescence, primary screen (AID 1105); conditions: FSTL3 binding, higher = more signal;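 note: score merges emission near 667 nm and signal to noise per printed spot across three slides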
Chain of Follistatin-related protein 3 (Homo sapiens) (O95633 whole entry, looked up): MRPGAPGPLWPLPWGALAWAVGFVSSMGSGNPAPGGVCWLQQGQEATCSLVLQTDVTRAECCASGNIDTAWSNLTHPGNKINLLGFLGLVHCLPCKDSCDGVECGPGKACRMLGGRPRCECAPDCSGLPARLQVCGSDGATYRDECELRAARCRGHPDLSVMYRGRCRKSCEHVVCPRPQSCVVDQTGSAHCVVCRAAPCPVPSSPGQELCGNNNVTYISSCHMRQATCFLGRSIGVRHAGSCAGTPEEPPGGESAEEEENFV

[9] = target: Dickkopf-related protein 1 (Homo sapiens) (UniProt O94907); test: small molecules binding DKK1 protein – biochemical, small-molecule microarray, 635 nm fluorescence scan, primary screen (AID 1106); conditions: higher = more signal;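 note: score merges emission near 667 nm with signal to noise over three replicate slides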
Chain of Dickkopf-related protein 1 (Homo sapiens) (O94907 whole entry, looked up): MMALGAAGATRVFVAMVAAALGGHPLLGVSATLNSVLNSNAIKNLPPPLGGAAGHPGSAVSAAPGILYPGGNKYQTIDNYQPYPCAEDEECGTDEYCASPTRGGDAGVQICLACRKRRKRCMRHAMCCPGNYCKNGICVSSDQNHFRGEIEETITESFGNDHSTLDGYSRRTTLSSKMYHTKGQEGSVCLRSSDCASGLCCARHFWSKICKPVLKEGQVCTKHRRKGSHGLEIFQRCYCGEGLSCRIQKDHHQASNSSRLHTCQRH

[10] = system: Inhibin beta A chain (activin A); test: small molecules binding activin A – biochemical, small-molecule microarray, 635 nm fluorescence scan, primary screen (AID 1107); conditions: INHBA, higher = more signal;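 note: mouse activin A protein probed at 4.33 µg/mL on printed slides; score merges bound-protein fluorescence near 667 nm with spot signal-to-noise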
[11] = system: Human papillomavirus type 1a protein E7 (residues 44-93); test: small molecules binding HPV E7 44-93 – biochemical, small-molecule microarray, residues 44-93, 635 nm fluorescence, primary screen (AID 1108); conditions: fluorescence 635 nm, higher = more signal;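 note: E7 fragment applied at 1 µg/mL in TBST for 1 h at 4 C; score combines spot fluorescence with its signal to noise ratio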
[12] = hepatitis C replication reporter changes, two-sided – Huh7 cells, luciferase reporter, HCV replication inhibitor project, primary screen (AID 1109); conditions: Huh7 HCV replicon luciferase reporter, 48 h; higher = more signal;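 note: huh7 hepatoma cells harbouring a luciferase neomycin HCV replicon reporter; luciferase luminescence as measure of HCV replicon replication; test concentration not given here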
[13] = target: Left-right determination factor 2 (Homo sapiens) (UniProt O00292); test: small molecules binding LEFTY2 protein – biochemical, small-molecule microarray, 635 nm fluorescence scan, primary screen (AID 1110); conditions: higher = more signal
Chain of Left-right determination factor 2 (Homo sapiens) (O00292 whole entry, looked up): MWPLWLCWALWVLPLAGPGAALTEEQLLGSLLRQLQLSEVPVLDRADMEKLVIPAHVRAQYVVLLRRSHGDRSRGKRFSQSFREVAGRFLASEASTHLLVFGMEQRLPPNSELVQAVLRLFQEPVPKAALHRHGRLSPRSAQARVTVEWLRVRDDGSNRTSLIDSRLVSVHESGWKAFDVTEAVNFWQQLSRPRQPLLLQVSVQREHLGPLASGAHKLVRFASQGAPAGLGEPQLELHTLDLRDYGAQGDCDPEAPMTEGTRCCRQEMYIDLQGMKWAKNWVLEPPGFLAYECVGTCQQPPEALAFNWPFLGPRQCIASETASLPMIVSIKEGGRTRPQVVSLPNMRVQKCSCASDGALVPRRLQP

[14] = target: Calmodulin-1 (Homo sapiens) (UniProt P0DP23); test: small molecules binding calmodulin-1 with EGTA – biochemical, small-molecule microarray, Cy5-labelled CALM1, profiling panel (AID 1111); conditions: Cy5-CALM1 binding fluorescence, higher = more signal;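 note: labelled calmodulin applied in Tris saline Tween buffer holding calcium plus EGTA and DTT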
[15] = target: Calmodulin-1 (Homo sapiens) (UniProt P0DP23); test: small molecules binding Ca-loaded calmodulin-1 – biochemical, small-molecule microarray, Cy5-labelled CALM1, plus calcium, artefact control for SMM control-protein annotation, profiling panel (AID 1112); conditions: Cy5-CALM1 binding fluorescence, higher = more signal;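 note: score merges spot fluorescence with signal to noise from triplicate slides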
[16] = probe aWnt5a binding to arrayed compounds – biochemical, biotinylated probe, 635/667 nm fluorescence, primary screen (AID 1113); conditions: small-molecule microarray, higher = more signal;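 note: score merges 667 nm fluorescence intensity with signal-to-noise per printed feature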
[17] = probe aShh binding to arrayed compounds – biochemical, biotinylated probe, 635/667 nm fluorescence, primary screen (AID 1114); conditions: small-molecule microarray, higher = more signal;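 note: probe is biotin-labelled aShh protein from a stem cell growth factor screen; measures binding of labelled protein to compounds printed on the slide; score merges feature fluorescence at 667 nm with signal-to-noise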
[18] = probe aNog binding to arrayed compounds – biochemical, biotinylated probe, 635/667 nm fluorescence, primary screen (AID 1115); conditions: small-molecule microarray, higher = more signal;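 note: probe is biotinylated aNog protein used at 0.15 µg/mL for 1 h at 4 C; z-score combines 667 nm fluorescence of each spot with its signal to noise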
[19] = target: Torsin-1A-interacting protein 1 (Homo sapiens) (UniProt Q5JTV8); test: compound microarray binding of lysate hLAP1 – cell lysate, small-molecule microarray, COS7 lysate, 635/667 nm fluorescence, primary screen (AID 1116); conditions: 635 nm fluorescence, higher = more signal
Chain of Torsin-1A-interacting protein 1 (Homo sapiens) (Q5JTV8 whole entry, looked up): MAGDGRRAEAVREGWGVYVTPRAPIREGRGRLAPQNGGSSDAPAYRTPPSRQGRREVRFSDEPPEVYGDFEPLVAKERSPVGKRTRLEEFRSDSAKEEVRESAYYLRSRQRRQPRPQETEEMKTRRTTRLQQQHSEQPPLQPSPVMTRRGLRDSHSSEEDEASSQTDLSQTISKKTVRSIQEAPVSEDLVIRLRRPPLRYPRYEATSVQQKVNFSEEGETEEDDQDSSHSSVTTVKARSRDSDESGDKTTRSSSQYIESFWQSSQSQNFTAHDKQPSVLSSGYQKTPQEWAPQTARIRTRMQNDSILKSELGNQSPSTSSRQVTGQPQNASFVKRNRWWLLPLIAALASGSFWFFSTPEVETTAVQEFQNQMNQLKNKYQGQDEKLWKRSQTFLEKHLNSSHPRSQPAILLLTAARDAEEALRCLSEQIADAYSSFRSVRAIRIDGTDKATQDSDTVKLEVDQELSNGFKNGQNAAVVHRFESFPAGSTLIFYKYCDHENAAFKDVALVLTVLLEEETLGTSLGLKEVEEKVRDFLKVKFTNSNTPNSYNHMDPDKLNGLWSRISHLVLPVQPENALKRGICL

[20] = target: Alpha-bungarotoxin (Bungarus multicinctus) (UniProt P60615); test: compounds binding labelled alpha-BTX control protein – biochemical, small-molecule microarray, Alexa647 label, 635/667 nm fluorescence, artefact control for SMM control protein annotation, profiling panel (AID 1117); conditions: alpha-BTX-A647 binding fluorescence, higher = more signal
Chain of Alpha-bungarotoxin (Bungarus multicinctus) (P60615 whole entry, looked up): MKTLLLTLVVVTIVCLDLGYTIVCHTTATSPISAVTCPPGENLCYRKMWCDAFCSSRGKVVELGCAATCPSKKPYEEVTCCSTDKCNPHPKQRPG

| Structure (SMILES) | composite z-score [1] | composite z-score [2] | composite z-score [3] | z-score [4] | composite z-score [5] | composite z-score [6] | composite z-score [7] | composite z-score [8] | composite z-score [9] | composite z-score [10] | composite z-score [11] | z-score [12] | composite z-score [13] | composite z-score [14] | composite z-score [15] | composite z-score [16] | composite z-score [17] | composite z-score [18] | composite z-score [19] | composite z-score [20] |
| --- | --- | --- | --- | --- | --- | --- | --- | --- | --- | --- | --- | --- | --- | --- | --- | --- | --- | --- | --- | --- |
| COCCCNC(=O)[C@]1(Cc2ccccc2N=[N+]=[N-])N=C(c2ccc(OCCCO)cc2)O[C@@H]1c1ccccc1N=[N+]=[N-] | 0.707 | 0.609 | 0.942 | 1.93 (inactive) | 0.955 | 0.353 | -0.287 | 0.219 | -0.589 | 0.738 | 1.43 | -3.31 | -0.282 | 1.72 | 0.785 | 0.14 | 0.0556 | -0.312 | -0.0819 | 0.955 |
| O=c1cccc(-c2ccc(C(F)(F)F)cc2)o1 | -0.426 | -0.0458 | 0.239 | 0.0423 (inactive) | -0.46 | -0.762 | -0.215 | -0.936 | -0.572 | 0.339 | -1.57 | 0.587 | -0.534 | -0.271 | 0.238 | -0.0685 | 0.163 | -0.0446 | -0.333 | -0.364 |
| NC(=O)N1C(=O)C2C(C1=O)C1C=C(CCCO)C2C(c2cccs2)N1Cc1cc2c(cc1Br)OCO2 (stereo not given) | 0.884 | -0.198 | 0.229 | 0.701 (inactive) | -0.284 | -0.0207 | -0.495 | -0.289 | -0.756 | 0.975 | 0.183 | 0.199 | -0.451 | 1.03 | 0.25 | -0.0685 | 0.147 | 0.244 | 0.333 | 1.23 |
| NC(=O)NCC#Cc1ccc2c(c1)[C@]1(C(=O)N2)[C@H](C(=O)Nc2nc3ccccc3s2)[C@H]2C(=O)O[C@H](c3ccccc3)[C@H](c3ccccc3)N2[C@@H]1c1ccc(O)cc1 | 0.726 | 0.636 | 0.212 | 0.232 (inactive) | 1 | 0.163 | 0.278 | 0.53 | 0.246 | 0.744 | 0.944 | -0.797 | 0.215 | 1.29 | 0.414 | -0.0445 | -0.0243 | 0.23 | 0.187 | 1.64 |
| COc1cc2c(cc1OC)CN(C(=O)[C@@H]1[C@H]3C(=O)O[C@H](c4ccccc4)[C@H](c4ccccc4)N3[C@H](c3ccccc3OCCO)[C@@]13C(=O)Nc1ccc(C#CC4(O)CCCCCC4)cc13)CC2 | 1.1 | 0.159 | 0.0184 | 0.582 (inactive) | 0.366 | 1.13 | 0.368 | 0.511 | 0.383 | 0.275 | 1.35 | -2.18 | 0.246 | 0.545 | 0.222 | -0.0685 | 0.0048 | 0.151 | 1.34 | 1.56 |
| NC(=O)N1C(=O)C2C(C1=O)C1C=C(c3ccc(CO)cc3)C2C(C2CC2)N1Cc1sc2ccccc2c1Cl (stereo not given) | 0.834 | -0.0675 | 0.102 | -0.72 (inactive) | 1.25 | 1.12 | 0.553 | 1.21 | 0.307 | -0.115 | 0.0882 | -1.39 | 1.27 | 0.867 | 0.163 | 0.272 | 0.0756 | 0.264 | 1.9 | 2.12 |
| C=C(/C(=C/C[C@@H](OC(=O)c1ccncc1)c1ccccc1OCCO)c1cc(C(=O)OC)ccc1OC)C(C)C | 1.04 | -0.223 | -0.151 | -1.25 (inactive) | 1.12 | 0.759 | 0.228 | 0.467 | 0.328 | 0.787 | 1.36 | -2 | 0.788 | 0.455 | -0.366 | -0.012 | 0.3 | -0.025 | 0.568 | 0.255 |
| CC(C)N1CC=CC23O[C@@H]4C=CCOC(=O)[C@@H]4[C@H]2C(=O)N(C(C)CO)[C@@H]3C1=O (stereo not given in full) | 0.776 | -0.162 | 0.559 | 0.408 (inactive) | -0.724 | -1.99 | -1.29 | -0.93 | -1.21 | -0.116 | -0.913 | 0.187 | -1.76 | -0.0212 | -0.123 | -0.196 | 0.0278 | 0.141 | -0.606 | -0.127 |
| O=C(NC1CC1)[C@@H]1c2ccccc2C(=O)N(Cc2ccccc2)[C@H]1c1ccc(CO)cc1 | 1.73 | -0.474 | 0.211 | 0.135 (inactive) | 0.209 | 0.714 | -0.375 | -0.298 | -0.551 | 0.443 | 0.511 | -0.89 | -1.25 | -0.564 | -0.648 | -0.148 | 0.0099 | 0.368 | 0.835 | 0.406 |
| Cc1ccc(F)cc1S(=O)(=O)N[C@@H]1CCN(Cc2ccc(Oc3ccccc3)cc2)C1 | 0.499 | -0.392 | -0.38 | 1.25 (inactive) | 0.271 | -0.632 | -0.0463 | 0.626 | 0.47 | 0.192 | -1.39 | -3.67 | 0.74 | -1.08 | -0.466 | -0.147 | -0.195 | -0.388 | -0.104 | 0.471 |
| CON(C)C(=O)C=C1C[C@@H](c2cccc(Cl)c2)O[C@@H](c2cccc(Cl)c2)O1 | 1 | 0.0204 | -0.126 | -1.16 (inactive) | -0.148 | 0.846 | -0.185 | 0.243 | 0.484 | 0.9 | 0.151 | -3.11 | 0.158 | 0.389 | 0.3 | -0.0704 | 0.134 | -0.389 | 0.525 | 0.764 |
